Sampled rows, rich in hits. Any-hit rate of the full collection: about 1.1%.
gsp antagonist = antagonists of gsp mutant (McCune-Albright syndrome). 340,000 compounds, 0.4% hits. gsp-mutant cells, cAMP HTRF, 30 min. AID 624288. Potency, µM (top dose mostly 76.9 µM), inactives show top-dose activity change, negative = inhibition, actives largely listed as inhibitors; calls by dose curve; cell line not stated here;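 further: intracellular cAMP measured with PDE inhibitor Ro 20-1724 present during compound exposure; potency means the concentration at half of the fitted maximal effect; on the % scale 0 is the no-effect control and ±100 the full control effect; nearly all actives have a fitted effect of over 65% in size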
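Cells in G418 medium, seeded 16-24 h, 37C; buffer exchange to DPBS + 1 mM CaCl2, 0.5 mM MgCl2, 0.05% BSA; cpds in DMSO + […] (300 uM stock), 30 min 37C; HTRF cAMP detection.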
RXFP1 ag = activates the human relaxin receptor RXFP1 | Q9HBX9 | AID 2676 | 370,000 compounds, 0.3% hits | Potency, µM (top dose mostly 57.5 µM), inactives show top-dose activation, usual class: activators | HEK293T-RXFP1 cAMP TR-FRET, 30 min; response scale: percent of porcine relaxin response, buffer zero; further: potency means the concentration at half of the fitted maximal effect; on the % scale 0 is the no-effect control and ±100 the full control effect; nearly all actives have a fitted effect of over 60% in size
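cAMP rise read by TR-FRET after 30 min, 37C compound exposure (up to 58 uM) in RXFP1-transfected HEK293 cells with Ro 20174 present. EC50 from Hill-equation fits, with 29 nM porcine relaxin as 100% and buffer as basal.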
gsp ag = gsp mutant agonism | AID 624287 | Potency, µM (titrated, usually from 76.9 µM), for inactives: at the highest dose activation (cAMP increase), usual class: activators | gsp mutant cells, cAMP HTRF, 30 min | 340,000 compounds, 0.13% hits; active means well fitted activation curve with a large enough effect; inconclusive means small, poorly fitted or top-dose-only effect, or another doubt; inactive means no such curve, though single readings can be large or run the other way; cell line not stated here;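 further: phosphodiesterase inhibitor Ro 20-1724 added with compounds to block cAMP breakdown; potency means the concentration at half of the fitted maximal effect; nearly all actives have a fitted effect of over 60% in size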
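Cells stably selected in G418 were plated at 2000/well, grown 16-24 hr, then given compounds in DMSO with the PDE inhibitor […] (300 uM solution added) for 30 min at 37C; cAMP was read by HTRF.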
p53 reactivation = re-activators of mutant p53. Potency, µM (titrated, usually from 92.2 µM), inactives show at the top dose activity change, positive = activation, actives largely listed as activators. 320,000 compounds, 0.063% hits. H1299 p53-A138V BP100-luciferase reporter, luminescence, 24 h. AID 504706; further: potency means the concentration at half of the fitted maximal effect; % of control where 0% means no effect; nearly all actives have a fitted effect of over 45% in size
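p53-null H1299 cells stably carrying temperature-sensitive p53-A138V and a BP100-luciferase reporter were pinned with compounds (4-point, 1:5 series) and held 24 hrs at 37 deg C. Luminescence was read 10 min after detection reagent.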
Tb PFK inh-1 = T. brucei PFK enzyme inhibition. AID 485367. T. brucei PFK, ADP-Glo luminescence. 330,000 compounds, 0.17% hits. O15648. Potency, µM (top dose mostly 57.5 µM), inactives show at the highest dose activity, negative = inhibition, hits mostly inhibitors;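 further: potency means the concentration at half of the fitted maximal effect; 0% = uninhibited 1x PFK enzyme wells and -100% = no-enzyme wells; nearly all actives have a fitted effect of over 60% in size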
Target sequence (O15648 whole entry, looked up): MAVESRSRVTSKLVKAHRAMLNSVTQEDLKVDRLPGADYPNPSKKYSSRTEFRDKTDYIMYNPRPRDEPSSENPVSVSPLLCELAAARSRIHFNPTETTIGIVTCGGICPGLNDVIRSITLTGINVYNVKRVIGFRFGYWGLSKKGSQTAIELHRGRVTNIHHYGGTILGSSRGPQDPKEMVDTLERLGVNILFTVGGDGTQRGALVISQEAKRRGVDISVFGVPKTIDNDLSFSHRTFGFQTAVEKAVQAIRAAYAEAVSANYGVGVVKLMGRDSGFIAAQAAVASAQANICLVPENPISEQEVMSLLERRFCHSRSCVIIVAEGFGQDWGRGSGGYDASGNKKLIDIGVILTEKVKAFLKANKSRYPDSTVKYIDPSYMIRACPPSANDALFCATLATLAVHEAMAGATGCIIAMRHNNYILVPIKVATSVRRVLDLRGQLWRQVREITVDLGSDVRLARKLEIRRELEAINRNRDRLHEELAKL
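1.25 nM PFK with 0.5 mM F6P and 0.1 mM ATP in 0.1 M TEA pH 8.0, 5 mM MgCl2, incubated 45 min at room temperature; ADP measured by ADP-Glo luminescence; compounds titrated up to 57 uM.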
RXFP1 antag = antagonists of human relaxin receptor RXFP1; HEK293-RXFP1, relaxin-stimulated cAMP HTRF, 30 min; active compounds read low; activity change, negative = inhibition, % at 57.5 µM; 350,000 compounds, 0.59% hits;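 active means activity change of -60% or lower, but not beyond a set lower limit; inconclusive means change between -60% and -40%, or beyond the set limit; inactive means change above -40%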; further: on the % scale 0 is the no-effect control and ±100 the full control effect
Tb PFK KinaseGlo = inhibits T. brucei PFK measured by ATP depletion. Tb PFK enzyme, ATP depletion, Kinase-Glo Plus luminescence. Potency, µM (top dose mostly 57.5 µM), for inactives: top-dose inhibition. 1,100 compounds, 47% hits. shares compounds with Tb PFK inh-1; calls by dose curve; further: potency means the concentration at half of the fitted maximal effect; nearly all actives have a fitted effect of over 60% in size
Tb PFK inh-2 = validation of T. brucei phosphofructokinase inhibitors. shares compounds with Tb PFK inh-1. purified T. brucei PFK, ADP-Glo luminescence, 45 min. 1,100 compounds, 41% hits. Potency, µM (series often up to 57.5 µM), without a hit: at the highest dose activity change, negative = inhibition, actives largely listed as inhibitors. AID 504637;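 further: potency means the concentration at half of the fitted maximal effect; plate controls were full PFK enzyme control for no effect and no enzyme control for full effect; nearly all actives have a fitted effect of over 60% in size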
* hit, by the source's call; ? = inconclusive; . = no result shown; [ ] = dose if it differs, or a comment. Unless noted, the call rests on the fitted dose curve; in most records, active means well fitted curve in the direction sought with a large enough effect; inconclusive means small, poorly fitted or top-dose-only effect, or another doubt; inactive means no such curve, though single readings can be large; an effect the other way counts as inactive or inconclusive.

SMILES	gsp antagonist	RXFP1 ag	gsp ag	p53 reactivation	Tb PFK inh-1	RXFP1 antag	Tb PFK KinaseGlo	Tb PFK inh-2
CC12C=CC(=O)CC1CCC1C2CCC2(C)C(O)C(O)CC12 (stereo not given)	-14%	.	-5%	.	.	-12	.	.
CCOC(=O)CC(SP1(=S)OCC2(CC=CCC2)CO1)C(=O)OCC (stereo not given)	?	.	22%	.	.	-26	.	.
O=C(NCc1ccc(Cl)c(Cl)c1)c1ccc2c(c1)OCO2	6%	0%	?	11%	24µM*	4	7.6µM*	8.5µM*
CCCCn1c(O)c(C(CC)=NCCN2CCCCC2)c(=O)[nH]c1=O	-11%	0%	4%	-4%	2%	7	.	.
O=C1NC(=O)N(C2CCCCC2)C(=O)C1C1c2ccccc2C(=O)N1Cc1ccccc1 (stereo not given)	9%	0%	3%	-19%	3%	-6	.	.
COc1cc(-c2nnc(SCc3cc(=O)oc4cc(O)c(O)cc34)o2)cc(OC)c1OC	-11%	1%	2%	?	?	-4	1.7µM*	1.5µM*
N#Cc1ccc(NC(=O)CN2CCCC2)cc1Cl	.	1%	-42%[15.4 µM]	1%	-1%	1	.	.
Cc1ccc(OC(=O)N(C)C[C@@H]2OCc3cnnn3CCCC(=O)N([C@@H](C)CO)C[C@@H]2C)cc1	.	.	?	.	.	15	.	.
Cc1cc(C)c2c(=O)n(CC(=O)Nc3cccc(F)c3)sc2n1	-1%	4%	-3%	-10%	7.6µM*	-10	?	4.8µM*
CCc1nnc(NS(=O)(=O)c2ccc(NC(=O)COc3ccc(Cl)c(C)c3)cc2)s1	-14%	0%	-13%	-4%	5.4µM*	6	2.4µM*	7.6µM*
Cc1cc(C)c2c(=O)n(CC(=O)NCCCN3CCOCC3)sc2n1	2%	7%	?	-22%	8.5µM*	.	?	11µM*
CC(C)(C)CC(=O)Nc1cc(S(=O)(=O)N2CCOCC2)ccc1N1CCCC1	0%	0%	-11%[15.4 µM]	-3%	?	-14	-32%	?
O=C(O)Cn1cc(C(=O)c2ccccc2)c2ccccc21	2%	0%	24%	4%	0%	-9	.	.
COc1ccc(-n2c(C)nc3cc(C(=O)N4CCC5(CC4)OCCO5)ccc32)cc1	-4%[15.4 µM]	-1%	-2%	-18%	-1%	-11	.	.
O=c1[nH]sc2cc(F)ccc12	-11%	5%	9%[15.4 µM]	-10%	?	?	19µM*	27µM*
O=C(COc1ccc(Cl)cc1)OCC(=O)c1ccc[nH]1	1%	0%	17%	0%	?	2	18%	?
O=C(Nc1ccc2c(c1)C(=O)NC2=O)c1ccccc1Cl	1%	1%	-4%	10%	?	.	12µM*	13µM*
O=C(Cc1ccccc1)N1CCN(Cc2ccc([N+](=O)[O-])cc2)CC1	5%	0%	-67%	11%	-11%	-7	.	.
Cc1ccc(-c2c[n+](Cc3cccc(Cl)c3)c3n2CCC3)cc1	-2%	1%	14%[15.4 µM]	-4%	?	-1	?	?
COc1ccc2c(c1)c(C(=O)C(C)N1CCCCC1)c(C)n2C (stereo not given)	10%	0%	2%	7%	-9%	9	.	.
CN1CCc2cccc3c2[C@@H]1Cc1ccc(O)c(O)c1-3	-15%	-1%	.	-5%	4.3µM*	.	1.7µM*	6µM*
CCOc1ccc(NC(=O)c2c(C)nn(Cc3ccccc3)c2Cl)cc1	-1%	-1%	5%[15.4 µM]	5%	2%	-3	.	.
Cc1cc(/C=C2\C(=O)NC(=O)N(c3ccc(F)cc3)C2=O)c(C)n1-c1cccc(C(=O)O)c1	6%	4%	13%	6%	28%	8	.	.
Cc1ccc2c(c1)sc(C)[n+]2CCCS(=O)(=O)[O-]	12%	6%	?	0%	?	7	-16%	1%
COc1ccccc1-n1c(CNCC2CCCO2)nc2ccccc2c1=O (stereo not given)	8%	3%	1%[15.4 µM]	-4%	-24%	4	.	.
SMILES	gsp antagonist	RXFP1 ag	gsp ag	p53 reactivation	Tb PFK inh-1	RXFP1 antag	Tb PFK KinaseGlo	Tb PFK inh-2
Cc1cc(NC(=O)Cn2nc([N+](=O)[O-])c(Br)c2C)no1	9%	1%	-18%[15.4 µM]	3%	27µM*	-13	21µM*	?
O=C(COc1ccc2ccccc2c1)N1CCN(CC2CC3C=CC2C3)CC1 (stereo not given)	2%	1%	-12%	1%	1%	2	.	.
O=C(CN1CCCCC1)c1ccccc1F	5%	0%	-24%	5%	-4%	7	.	.
O=P(N1CC1)(N1CC1)N1CCc2ccccc21	3%	.	-15%	.	.	-9	.	.
O=C1C(SCCO)=C(SCCO)C(=O)c2ccccc21	35µM*	-3%	.	-18%	9.5µM*	.	0.6µM*	?
N=c1ccn(Cc2ccc(Cl)cc2)cc1	5%	-1%	-29%	-8%	11µM*	0	?	?
COC(=O)N(C)c1ccc(C(O)(C(=O)OC)C(F)(F)F)cc1 (stereo not given)	-4%	0%	-15%	-15%	-2%	-2	.	.
CC(=O)OC1C=CC2[C@H]3Cc4ccc(O)c5c4[C@@]2(CCN3C)C1O5 (stereo not given in full)	-1%	.	.	-1%	0%	.	.	.
COc1ccc2[nH]c3c(=O)n(CCCCC(=O)NCCN4CCCC4)c(=S)[nH]c3c2c1	-8%	5%	4%	1%	?	?	?	?
Cc1cc(C)nc(NS(=O)(=O)c2ccc(NC(=S)NC(=O)C3CCCC3)cc2)n1	-8%	0%	7%	-5%	-16%	-6	.	.
CC1(C)C2CC=C(CN3CCOCC3)C1C2 (stereo not given)	9%	2%	-45%	-9%	-1%	-10	.	.
Cc1ccc(S(=O)(=O)CNC(=S)c2cccc(Cl)c2)cc1	-2%	-2%	-16%	0%	?	-35	?	30µM*
Cc1ccccc1NC(=O)CCl	-5%	0%	28%	-12%	1%	2	.	.
O=C(CSc1ccncc1)Nc1ccc(S(=O)(=O)Nc2nccs2)cc1	10%	5%	27%	13%	19µM*	-5	13µM*	27µM*
